MEX-5 binding: C. elegans MEX-5 TCR-2 RNA binding activity; Q9XUB2; MEX-5/FITC-TCR2 RNA binding, fluorescence polarization; active compounds read low; activity score (negative = inhibition of binding), % at 10 µM; 300,000 compounds, 0.38% hits;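 active = inhibition past about -25% in most replicates, and total fluorescence under double the plate's negative control median, limit read from the data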;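 note: 0% = DMSO and -100% = 5 µM competing unlabeled TCR2 RNA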
Target sequence (Q9XUB2 whole entry, looked up): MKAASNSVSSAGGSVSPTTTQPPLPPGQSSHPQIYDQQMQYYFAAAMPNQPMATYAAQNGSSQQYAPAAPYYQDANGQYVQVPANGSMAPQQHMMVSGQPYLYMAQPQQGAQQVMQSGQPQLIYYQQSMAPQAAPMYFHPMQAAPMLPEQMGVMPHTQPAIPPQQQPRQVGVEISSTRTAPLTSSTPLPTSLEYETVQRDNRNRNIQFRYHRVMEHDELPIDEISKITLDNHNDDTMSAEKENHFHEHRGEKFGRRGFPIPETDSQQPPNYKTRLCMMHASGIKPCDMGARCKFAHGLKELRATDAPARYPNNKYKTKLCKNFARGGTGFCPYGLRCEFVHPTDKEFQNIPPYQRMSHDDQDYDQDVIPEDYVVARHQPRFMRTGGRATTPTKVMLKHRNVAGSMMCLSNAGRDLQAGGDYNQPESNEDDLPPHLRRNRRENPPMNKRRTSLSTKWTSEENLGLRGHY
EBV gp42 inh: blocks Epstein-Barr virus glycoprotein 42 binding; Q1HVG2; Fluorescence polarization binding assay, mP read-out; inhibition, % (tested at 21.74 µM); 220,000 compounds, 0.42% hits; AID 1085; in the data active = inhibition above about 50%
eLon inh: inhibitors of E. coli Lon protease; purified E. coli Lon protease, fluorescence polarization; inhibition, % at 7.94 µM; 360,000 compounds, 0.42% hits; in the data active = inhibition above about 13%, passing the limit was not always enough;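 note: 0% = enzyme with probe and DMSO and 100% = no enzyme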
BCLXL inh: blocks human Bcl-xL binding to Bim BH3 peptide | Q07817 | GST-Bcl-xL / FITC-Bim BH3 peptide fluorescence polarization | inhibition, % at 10.9 µM | 320,000 compounds, 0.7% hits;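 active = inhibition above the mean of all tested compounds plus 3 SD, cutoff set per campaign, cut at about 30% in these data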;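 note: 0% = DMSO wells and 100% = unlabeled Bim-BH3 peptide competitor; inhibitors lower millipolarization by displacing the labeled peptide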
Target sequence (Q07817 whole entry, looked up): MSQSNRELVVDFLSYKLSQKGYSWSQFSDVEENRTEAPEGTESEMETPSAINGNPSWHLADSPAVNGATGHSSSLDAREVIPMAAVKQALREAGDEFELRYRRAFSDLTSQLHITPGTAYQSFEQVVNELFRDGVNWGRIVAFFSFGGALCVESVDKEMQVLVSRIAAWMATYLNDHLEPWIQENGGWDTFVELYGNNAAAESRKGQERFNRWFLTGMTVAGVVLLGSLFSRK
GLD-1 RNA inh: GLD-1-TGE RNA interaction inhibition (C. elegans); Q17339; purified GLD-1 + fluorescein TGE RNA, fluorescence polarization; inhibition, % at 5.96 µM; 320,000 compounds, 0.44% hits; AID 2280;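 active = percent inhibition above a per-plate cutoff, the plate mean of test compounds plus 3 SD, cut at about 30% in these data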;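 note: 0% = DMSO wells with GLD-1 and probe and 100% = wells lacking GLD-1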
MCL1-BIM inh: inhibitors of human MCL1 binding to BIM-BH3 peptide; Q07820; inhibition, % at 10.9 µM; AID 2057; GST-MCL1 / FITC-Bim-BH3 fluorescence polarization; 320,000 compounds, 0.68% hits;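 active = inhibition above the mean inhibition of all tested compounds plus 3 SD, set per campaign, cut at about 40% in these data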;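 note: 0% = DMSO wells and 100% = unlabeled Bim-BH3 peptide control; higher means more loss of mP so more displacement of Bim peptide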
Bcl-xL conf: Bcl-xL (human) inhibition, MCL1 counter-screen confirmation; shares compounds with MCL1-BIM inh; GST-Bcl-xL / FITC-Bim BH3 peptide FP binding; inhibition, % at 10.9 µM; 1,700 compounds, 54% hits; AID 2166;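 active = inhibition above a cutoff equal to the mean inhibition of all tested compounds plus 3 SD, cut at about 30% in these data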;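 note: 0% = DMSO wells and 100% = unlabeled Bim BH3 control peptide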
MCL1 BIM confirm: MCL1-BIM-BH3 interaction inhibition, confirmation. shares compounds with MCL1-BIM inh. GST-MCL1 / FITC-Bim-BH3 fluorescence polarization. inhibition, % at 10.9 µM. 1,700 compounds, 61% hits;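 active = inhibition above the average of all tested compounds plus 3 SD, cut at about 40% in these data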;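 note: 0% = DMSO wells and 100% = unlabeled Bim-BH3 control peptide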
* marks the source's active call; other numbers are inactive results; ? = inconclusive; . = not tested or not shown; + = active, no number. An excerpt weighted towards active compounds, which were near 1.5% of everything screened.

SMILES | MEX-5 binding | EBV gp42 inh | eLon inh | BCLXL inh | GLD-1 RNA inh | MCL1-BIM inh | Bcl-xL conf | MCL1 BIM confirm
O=C(c1ccc(N2CCN(C(=O)c3ccccc3)CC2)cc1)c1cccc(F)c1 | 1 | . | -10 | 4 | -3 | -1 | . | .
COc1ccc(N/C(=C(/C(Cl)=C(Cl)Cl)[N+](=O)[O-])n2nnc3ccccc32)cc1OC | -7 | 12 | . | 97* | 37* | 104* | 30 | 21
COc1cc(/C=C2\CCc3c2nc2ccccc2c3C(=O)O)cc(OC)c1OC | -26* | -8 | -10 | 20 | 2 | 76* | 30 | 75*
CCCCC1(Cc2ccc([N+](=O)[O-])cc2)C(=O)N(c2ccccc2)N(c2ccccc2)C1=O | 1 | -16 | 2 | -7 | 5 | -18 | . | .
CCOc1ccc(NC(=O)CCSc2ccc(C)cc2)cc1 | 6 | -1 | -4 | 3 | 3 | 5 | . | .
COc1ccc(NC(=O)/C=C/c2cccc(F)c2)cn1 | -9 | 38 | 1 | 75* | 47* | 75* | 54* | 68*
Cc1ccc(-c2cc(C(F)(F)F)c(C#N)c(=O)[nH]2)cc1 | 0 | -2 | 0 | 5 | 3 | 20 | . | .
CC(=O)c1c(C)oc2ccc(NS(=O)(=O)c3ccc(C)cc3)cc12 | -3 | . | 3 | -1 | 2 | -2 | . | .
O=C(/C=C1\NC2(CCCC2)Cc2ccccc21)C(=O)N/N=C/c1ccc(O)c(O)c1 | -4 | 2 | 6 | 4 | -5 | 42* | 31* | 43*
CCOc1ccc2nc(NCCNC(=S)NCCCN(C)C)c(C#N)cc2c1 | -1 | -4 | 17 | 12 | 6 | 8 | . | .
N#Cc1cccc(NC(=O)CSc2ccccc2)c1 | 1 | -2 | -6 | 3 | 9 | 11 | . | .
O=C(O)CCCCC1CCSS1 (stereo not given) | ? | 102* | -7 | 21 | 3 | 102* | 24 | 104*
Cc1onc(-c2ccccc2Cl)c1C(=O)N1CCOC12CCCCC2 | 2 | -9 | -9 | 6 | 2 | -2 | . | .
O=C(COc1ccccc1C(=O)N/N=C\c1ccc(O)c(O)c1)N/N=C/c1ccc(O)c(O)c1 | -2 | 9 | 5 | 16 | 3 | 56* | 44* | 81*
O=C(CCNC(=O)N1CCn2c1nc1ccccc12)NCc1ccc(Cl)cc1 | -1 | . | 6 | 3 | -1 | 0 | . | .
CCOC(=O)c1sc(NC(=O)C(CC)OC(=O)c2ccco2)nc1C (stereo not given) | 1 | . | -7 | 5 | 8 | 8 | . | .
COC(=O)CCC(=O)OC1(C)C(=O)C=C2C=C(C3CC3)N(Cc3ccc4c(c3)OCO4)C=C2C1=O (stereo not given) | -6 | -1 | 0 | 12 | 17 | 9 | . | .
COC(=O)CSc1nc(NC(C)(C)C)nc(N(C)C)n1 | 2 | -2 | 2 | 6 | 2 | 2 | . | .
O=C1C(=O)c2ccccc2C(O)=C1c1cccc([N+](=O)[O-])c1 | . | -2 | 7 | 3 | -4 | 4 | . | .
COc1ccc(NC(=O)CN(C)C(=O)c2cccc(-n3cccc3)c2)cc1 | -1 | . | -5 | 9 | 1 | 48* | 4 | 27
CC1(C)CC(=O)C(C=Nc2cc(C(=O)c3ccccc3)ccc2N)=C(O)C1 | -15 | 0 | -17 | -5 | 4 | -24 | . | .
CN1CCC[C@H]1CCNc1ccc2c(=O)c3ccccc3n(C)c2c1 | . | . | -4 | . | . | . | . | .
CC1(OC(=O)c2ccc(Cl)nc2)C(=O)C=C2C=C(C3CC3)OC=C2C1=O (stereo not given) | -50* | . | . | 74* | 76* | 87* | 83* | 122*
CCOc1ccc(N2C(=O)C3Sc4[nH]c(=O)sc4C(/C=C/c4ccccc4)C3C2=O)cc1 (stereo not given) | -1 | -11 | -40 | 57* | 42* | 42* | -4 | -16
CCCCC1=CC2=C(c3ccco3)C(=O)C(C)(OC(=O)c3ccc(OC)cc3)C(=O)C2=CN1c1ccccc1 (stereo not given) | 1 | 3 | 10 | 49* | 44* | 50* | 2 | -10
SMILES | MEX-5 binding | EBV gp42 inh | eLon inh | BCLXL inh | GLD-1 RNA inh | MCL1-BIM inh | Bcl-xL conf | MCL1 BIM confirm
O=C(c1nc2ccc(Cl)cn2c1CN1CCC[C@H]1CO)N1CCCCCCC1 | -23 | . | 12 | 61* | 26 | 66* | 55* | 69*
CC(C)C(=O)Nc1ccccc1N1CCN(S(C)(=O)=O)CC1 | 2 | -19 | 11 | 6 | -3 | 1 | . | .
CN(C)Cc1csc(NC(=O)Nc2ccccc2-c2ccccc2)n1 | . | . | -15 | . | . | . | . | .
CC(C)Cc1cc(C(=O)Nc2cccnc2)no1 | 1 | -6 | -10 | -2 | 3 | -3 | . | .
O=C1NC(=O)C(c2ccccc2[N+](=O)[O-])=C1Nc1ccc(O)c(Cl)c1 | -12 | . | 9 | 29 | 3 | 50* | 24 | 27
C=CCn1c(SCC(=O)Nc2ccc3c(c2)CCC3)nc2ccccc2c1=O | -1 | -4 | 4 | -1 | 2 | + | 6 | 15
CCOC(=O)C(C(=O)OCC)c1cc(Br)c2noc3c2c1C(=O)c1ccccc1-3 | -32* | 133* | -7 | 176* | 171* | 196* | 145* | 148*
CCOC(=O)C1=CCN(S(=O)(=O)c2ccccc2F)C1c1cccc(F)c1 (stereo not given) | . | . | -8 | . | . | . | . | .
C/C(=N/NC(=O)c1cc2ccccc2cc1O)C1C(=O)c2ccccc2C1=O | 2 | -9 | -5 | 14 | 0 | 41* | 7 | 41*
O=C(O)c1ccc(S(=O)(=O)Nc2ccc(O)c(Sc3nc4ccccc4s3)c2)cc1 | -4 | 0 | -4 | 26 | 7 | 43* | 29 | 59*
CCCCC1=CC2=CC(=O)C(C)(OC(=O)c3ccco3)C(=O)C2=CO1 (stereo not given) | -36* | . | . | 43* | 62* | 49* | 33* | 62*
CS(=O)(=O)c1ccc(NC(=O)CN2C(=O)C3CCCCC3C2=O)cc1 (stereo not given) | -3 | . | 0 | 2 | 2 | 7 | . | .
Cc1ccc(C(=O)N/C(=C\c2ccc(-c3ccccc3[N+](=O)[O-])o2)C(=O)NCCN(C)C)cc1 | -10 | . | 2 | 56* | 23 | 66* | 7 | 2
C[C@H](NS(=O)(=O)OCC(Cl)(Cl)Cl)C1CC1c1ccccc1 (stereo not given in full) | 2 | . | -2 | 5 | 10 | 47* | 15 | 61*
CC(C)C1Cc2c(C#N)c(N)sc(=S)c2CO1 (stereo not given) | 2 | 20 | 1 | 67* | 66* | 64* | 23 | 17
Cc1cc2n(c1)CCn1c(C)ccc1-2 | 0 | -16 | . | 78* | 21 | 99* | 92* | 135*
Fc1cccc(/C=N/Nc2ncnc3nc[nH]c23)c1 | 1 | 21 | -5 | 3 | 8 | 8 | . | .

Screening data deposited in PubChem by several laboratories.
